PubChem BioAssay (NCATS)
Records with an inconclusive call do not appear. Active and inactive are the calls of the source. The call rests on the fitted dose curve; in most records, active means well fitted inhibition curve with a large enough effect; inconclusive means small, poorly fitted or top-dose-only effect; inactive means flat fitted curve, though single readings scatter.

Assays:
Test in all cases: qHTS profiling for inhibitors of Plasmodium falciparum proliferation (AID 504749); further: nearly all actives have a fitted effect of over 60% in size
Details in all cases: P. falciparum in erythrocytes, SYBR Green DNA, 72 h; series mostly up to 28.7 µM
CP325 = tested on: CP325
Outline: (§1)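 Quantitative HTS: compounds pinned into medium, infected erythrocytes added (0.3% parasitemia, 2.5% hematocrit), 72 h culture at 37 C under 5% CO2. Saponin/Triton lysis with SYBR Green I, overnight RT, then fluorescence read.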

CP329 = tested on: CP329
Outline: as §1

DFO2036 = tested on: DFO2036
Outline: as §1

DIV30 = tested on: DIV30
Outline: as §1

Dd2 = tested on: Dd2
Outline: as §1

ECU = tested on: ECU
Outline: as §1

FAB9 = tested on: FAB9
Outline: as §1

GB4 = tested on: GB4
Outline: as §1

HB3 = tested on: HB3
Outline: as §1

ICS = tested on: ICS
Outline: as §1

JCK = tested on: JCK
Outline: as §1

N140 = tested on: N140
Outline: as §1

P93_24 = tested on: P93_24
Outline: as §1

P94_40 = tested on: P94_40
Outline: as §1

PAD = tested on: PAD
Outline: as §1

PC15 = tested on: PC15
Outline: as §1

PC26 = tested on: PC26
Outline: as §1

CP335 = tested on: CP335
Outline: as §1

DIV17 = tested on: DIV17
Outline: as §1

DIV14 = tested on: DIV14
Outline: as §1

Measured: Potency
Potency means the concentration at half of the fitted maximal effect.

CC1CCN(CCCC(=O)c2ccc(F)cc2)CC1
not listed: CP335 | DIV17 | DIV14
inactive: all other assays above

CC[N+](CC)(CC(=O)Nc1c(C)cccc1C)Cc1ccccc1
not listed: DIV17 | DIV14
inactive: all other assays above

CC(=O)N(CC(O)CO)c1c(I)c(C(=O)NCC(O)CO)c(I)c(C(=O)NCC(O)CO)c1I (stereo not drawn)
active: HB3 10 µM | ICS 7.08 µM
inactive: CP325 | CP329 | DFO2036 | DIV30 | Dd2 | FAB9 | JCK | P94_40

CN1CCCN=C1COC(=O)C(O)(c1ccccc1)C1CCCCC1 (stereo not drawn)
not listed: GB4 | DIV14
inactive: all other assays above

O=C1c2ccccc2C(=O)C1c1ccc(Br)cc1
active: Dd2 11.2 µM | GB4 9.53 µM | ICS 11.2 µM | P94_40 10 µM
inactive: CP325 | CP329 | DIV30 | FAB9 | HB3 | JCK | N140 | PC15

O=C1C(c2[nH]c3ccccc3c2O)=Nc2ccccc21
inactive: CP329 | CP335 | DFO2036 | Dd2 | FAB9 | JCK

C[C@H]1COc2c(C3(N)CC3)c(F)cc3c(=O)c(C(=O)O)cn1c23
not listed: GB4 | CP335 | DIV14
inactive: all other assays above

CCCCCC(C)N (stereo not drawn)
inactive: CP325 | CP329 | DFO2036 | DIV14 | DIV30 | FAB9 | GB4 | JCK | PC15 | PC26
active: Dd2 11.2 µM | ICS 5.01 µM

NC(=O)CCCCC1CCSS1 (stereo not drawn)
inactive: CP325 | CP329 | CP335 | DFO2036 | Dd2 | FAB9 | JCK | N140 | PC15

CC(=O)OCC(COC(C)=O)OC(C)=O
not listed: CP335
inactive: all other assays above

Nc1c2c(nc3c1CCC3)CCCC2
active: DIV14 13.5 µM | DIV17 15.1 µM | Dd2 12.6 µM | GB4 16.9 µM | HB3 10 µM | ICS 12.6 µM | P94_40 11.2 µM

NCc1ccc(S(N)(=O)=O)cc1
active: HB3 3.98 µM | ICS 2.51 µM
not listed: GB4 | P93_24 | PC26 | CP335 | DIV17 | DIV14
inactive: all other assays above

CCCCCCCCCCC(CO)CCCCCCCC (stereo not drawn)
active: ICS 8.91 µM
not listed: GB4 | P93_24 | DIV17 | DIV14
inactive: all other assays above

CC(CN(C)C)C(C)(O)Cc1ccc(Cl)cc1 (stereo not drawn)
inactive: DFO2036 | FAB9 | HB3 | JCK | PAD | PC15
active: DIV17 6.01 µM | Dd2 7.94 µM | GB4 6.75 µM

CCCNC(C)(C)COC(=O)c1ccccc1
not listed: GB4 | PC26 | CP335
inactive: all other assays above

Cc1[nH]c(C)c(Cl)c(=O)c1Cl
not listed: CP329 | GB4 | ICS | PC15 | PC26 | CP335
inactive: all other assays above

CN1C[C@@H]2C[C@H]1CN2c1cc2c(cc1F)c(=O)c(C(=O)O)cn2C1CC1
inactive: DIV17 | FAB9 | HB3 | JCK | PAD
active: CP335 1.2 µM | Dd2 1.41 µM | P93_24 1.58 µM

CC(=O)OC[C@H]1O[C@@](COC(C)=O)(O[C@H]2O[C@H](COC(C)=O)[C@@H](OC(C)=O)[C@H](OC(C)=O)[C@H]2OC(C)=O)[C@@H](OC(C)=O)[C@@H]1OC(C)=O
active: P94_40 2.82 µM
not listed: CP329 | DFO2036 | ECU | N140 | P93_24 | PAD
inactive: all other assays above

Cc1cc(-n2nc3ccc(Cl)cc3n2)c(O)c(C(C)(C)C)c1
not listed: DFO2036 | ECU | N140 | P93_24 | P94_40 | PAD
inactive: all other assays above

O=C(/C=C/c1ccccc1)OCc1ccccc1
not listed: ICS | CP335
inactive: all other assays above

OC[C@@H](O)[C@@H](O)[C@H](O)[C@H](O)CO
not listed: CP335
inactive: all other assays above

NC(=O)c1ccc([N+](=O)[O-])cc1Cl
active: HB3 12.6 µM | ICS 4.47 µM
inactive: CP325 | CP329 | DFO2036 | DIV30 | Dd2 | FAB9 | JCK | P94_40

Cc1cc(OI)c(C(C)C)cc1-c1cc(C(C)C)c(OI)cc1C
inactive: CP329 | DFO2036 | FAB9 | JCK
active: DIV14 10.7 µM | DIV17 13.5 µM | Dd2 10 µM | GB4 13.5 µM | N140 12.6 µM | P94_40 11.2 µM | PC15 11.2 µM

O=C(O)CCC(=O)O
not listed: CP335
inactive: all other assays above
